PubChem BioAssay (Tox21)
Values joined by “and” are separate entries in the source; they are usually repeats but may differ in a detail not shown here. Equal values may be shown once. Results filed as inconclusive are left out. A call without a number means that no potency is given here. Values without a mark were called inactive. Active and inactive are the calls of the source. The call rests on the fitted dose curve; in most records, active means well fitted cell-killing curve with a large enough effect in the repeat runs; inconclusive means weak or mixed curves, or effect the other way; inactive means no such curve, though single readings can be large or run the other way.

assay: Caspase-3/7 induction in CHO-K1 cells by small molecules, qHTS cell viability counter screen (AID 1346979); conditions: CellTiter-Fluor fluorescence, 17 h; series mostly up to 42.5 µM; further: nearly all actives have a fitted effect of over 35% in size
Excerpt: National Center for Advancing Translational Sciences [NCATS]
NIH Chemical Genomics Center [NCGC]
U.S. Environmental Protection Agency [EPA]
National Institutes of Environmental Health Sciences [NIEHS]
National Toxicology Program [NTP]
U.S. Food and Drug Administration [FDA]
Apoptosis is a process of programmed cell death and plays a central role in the development of multicellular organisms. It is a highly regulated process and induces cell death by activating caspases, which are the members of cysteine aspartic acid-specific protease (caspase) family. Caspases involved in apoptosis are classified by their mechanism of action as initiator caspases (caspase-2, -8, -9 and -10) and executioner caspases (caspase-3, -6, and -7). Inhibition of apoptosis results in number of cancers, autoimmune diseases, inflammatory diseases and viral infection. To identify small molecule compounds that induce apoptosis, a homogeneous, luminescent Caspase-Glo 3/7 assay was used. Wild type CHO-K1 cells were used to screen Tox21 libraries for identifying caspase-3/7 activity inducers. Also cytotoxicity of the compounds was tested in parallel by measuring the cell viability using CellTiter-Fluor assay system in the same wells.
Tox21 Assay Protocol Summary:
CHO-K1 cells were dispensed at 1,500 per well in 5uL of culture medium into white solid bottom 1536-well plates (Corning Life Sciences, Corning, NY) using a Multidrop Combi (Thermo Scientific, Waltham, MA) dispenser. The assay plates were incubated at 37 C and 5% CO2 for 5hr, and then 23nL of compounds dissolved in DMSO and positive control were transferred using a Pintool station (Wako, San Diego, CA). The assay plates were incubated at 37C and 5% CO2 for 17hr. For cytotoxicity read, after 16hr incubation at 37C, 1uL CellTiter-Fluor reagent (Promega Corporation, Madison, WI) was added to each well of the assay plates using Flying Reagent Dispenser (FRD, Aurora Discovery, San Diego, CA). After 1hr incubation at 37C and 5% CO2, the fluorescence signal was quantified using a ViewLux plate reader (PerkinElmer, Shelton, CT).
Potency means the concentration at half of the fitted maximal effect.

Structure (SMILES) | Potency | activity change, negative = cytotoxicity
CC(=O)N(CC(O)CO)c1c(I)c(C(=O)NCCO)c(I)c(C(=O)NCC(O)CO)c1I (stereo not given) | inactive | 
O=C[C@H](O)[C@@H](O)[C@H](O)[C@H](O)CO | inactive | 
COCCCOCCCOC | inactive | 
CC(C)(C)c1nnc(NS(=O)(=O)c2ccccc2)s1 | inactive | 
CCc1ccc(O)c(OC)c1 | inactive | 
O=c1[nH]c(=O)n([C@H]2C[C@H](O)[C@@H](CO)O2)cc1I | inactive | 
C[C@H]1C[C@@H](O)CC(C)(C)C1 | inactive | 
O=S(O)CO | inactive | 
CC/C=C\CCOC(C)=O | inactive | 
Cc1c(NC(C)C)c(=O)n(-c2ccccc2)n1C | inactive | 
Cc1cccc(C)c1NC(=O)C(C)N (stereo not given) | inactive | 
CC(=O)Nc1c(I)cc(I)c(C(=O)O)c1I | inactive | 
Nc1nc2c(ncn2COC(CO)CO)c(=O)[nH]1 | inactive | 
C[C@@H]1CCN(C(=O)[C@H](CCCN=C(N)N)NS(=O)(=O)c2cccc3c2NC[C@H](C)C3)[C@@H](C(=O)O)C1 | inactive | 
CC[N+](C)(C)c1cccc(O)c1 | inactive | 
C[C@H](NC(CCc1ccccc1)C(=O)O)C(=O)N1CCC[C@H]1C(=O)O (stereo not given in full) | inactive | 
NC(CSCC(=O)O)C(=O)O (stereo not given) | inactive | 
COc1ccc(CCN(C)CCCC(C#N)(c2cc(OC)c(OC)c(OC)c2)C(C)C)cc1OC (stereo not given) | inactive | 
O=c1cc(CO)occ1O | inactive | 
CC(C)(CC(=O)O)C(=O)O | inactive | 

Structure (SMILES) | Potency | activity change, negative = cytotoxicity
CCOC(C)(C)C | inactive | 
C[C@](N)(Cc1ccc(O)cc1)C(=O)O |  | -0.609% [at 8.39 µM]
COC(=O)c1ccc(C)cc1C1=NC(C)(C(C)C)C(=O)N1 (stereo not given) | inactive | 
CCO[Si](CCC1CCC2OC2C1)(OCC)OCC (stereo not given) | inactive | 
CCOc1ccc(C(=O)OCCN(CC)CC)cc1 | inactive | 
CC(C)OC(=O)c1ccccc1 | inactive | 
C=CCCCCCCCCC=O | inactive | 
O=[N+]([O-])c1ccc(F)cc1F | inactive | 
CCOC(=O)CCC(C)=O | inactive | 
CC(C)NC(=O)NC(C)C | inactive | 
CCO/C([O-])=N/c1c[n+](N2CCOCC2)no1 | inactive | 
COC(=O)CC(C)=O | inactive | 
CCC(C)S (stereo not given) |  | 5.39% [at 3.27 µM]
CC(C)(C)c1ccc(O)c(O)c1 | 63.2 µM (active) and 57.7 µM (active) | 
O=C1NC(=O)[C@@]2(CCOc3ccc(F)cc32)N1 | inactive | 
CCn1ccnc1CC1COc2ccccc2O1 (stereo not given) | inactive | 
NS(=O)(=O)c1cc(C(=O)O)cc(N2CCCC2)c1Oc1ccccc1 | inactive | 
N=C(N)c1ccc2cc(OC(=O)c3ccc(N=C(N)N)cc3)ccc2c1 | inactive | 
ClC(Cl)(Br)Br | inactive | 
CC/C=C\CC/C=C/C(OCC)OCC | inactive | 
